# Laboratory results taken from PubChem BioAssay AID1159580 (chemical genetic matrix, 2015).
# Values joined by “and” are separate entries in the source; they are usually repeats but may differ in a detail not shown here. Equal entries are not always repeated. The campaign covered roughly 5,500 compounds. About 2,000 (36%) were called active. Another 18% or so got no clear call; they are omitted. This is one part of the list. Values without a mark were called inactive. No stated cut-off is given here; in the data, active means normalized growth mostly below about 0.91 (no sharp cut-off); inconclusive means no clear call, values can overlap the other calls; inactive means mostly above about 0.92.
# Assay: chemical genetic growth profiling, strain panel (AID 1159580);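 further: tested at 20 µM; growth read once vehicle control cultures reached saturation at 30 °C; 1 = growth at the plate median or of vehicle wells; lower values mean less growth of the strain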
# Conditions: S. cerevisiae deletion strains, growth OD
smiles,measurement,setting,value
O=C1C=CC(=O)c2c(O)cccc21,normalized growth,"locus YAL021C, strain ccr4, active compounds read low",1.01
same,normalized growth,"locus YAL026C, strain drs2, active compounds read low",0.951
same,normalized growth,"locus YAL030W, strain snc1, active compounds read low",0.965
same,normalized growth,"locus YBL061C, strain skt5, active compounds read low",0.976
same,normalized growth,"locus YBR009C, strain hhf1, active compounds read low",0.966
same,normalized growth,"locus YBR021W, strain FUR4, active compounds read low",1.09
same,normalized growth,"locus YBR023C, strain chs3, active compounds read low",0.973
same,normalized growth,"locus YBR171W, strain sec66, active compounds read low",1
same,normalized growth,"locus YBR229C, strain ROT2, active compounds read low",0.955
same,normalized growth,"locus YBR231C, strain swc5, active compounds read low",0.876 (active)
same,normalized growth,"locus YBR279W, strain paf1, active compounds read low",0.974
same,normalized growth,"locus YCL011C, strain gbp2, active compounds read low",0.978
same,normalized growth,"locus YCL016C, strain dcc1, active compounds read low",0.975
same,normalized growth,"locus YCL029C, strain bik1, active compounds read low",0.983
same,normalized growth,"locus YCL069W, strain vba3, active compounds read low",0.971
same,normalized growth,"locus YCR088W, strain abp1, active compounds read low",0.981
same,normalized growth,"locus YDL005C, strain med2, active compounds read low",1
same,normalized growth,"locus YDL035C, strain GPR1, active compounds read low",0.993
same,normalized growth,"locus YDL040C, strain nat1, active compounds read low",1
same,normalized growth,"locus YDL074C, strain BRE1, active compounds read low",1.02
same,normalized growth,"locus YDL101C, strain DUN1, active compounds read low",0.966
same,normalized growth,"locus YDL134C, strain PPH21, active compounds read low",0.967
same,normalized growth,"locus YDL185W, strain tfp1, active compounds read low",0.961
same,normalized growth,"locus YDL192W, strain arf1, active compounds read low",0.972
same,normalized growth,"locus YDR001C, strain nth1, active compounds read low",0.991
same,normalized growth,"locus YDR069C, strain doa4, active compounds read low",0.956
same,normalized growth,"locus YDR101C, strain arx1, active compounds read low",1.03
same,normalized growth,"locus YDR137W, strain rgp1, active compounds read low",0.708 (active)
same,normalized growth,"locus YDR159W, strain sac3, active compounds read low",0.838 (active)
same,normalized growth,"locus YDR162C, strain NBP2, active compounds read low",0.912
same,normalized growth,"locus YDR195W, strain ref2",1.03
same,normalized growth,"locus YDR297W, strain sur2, active compounds read low",1.01
same,normalized growth,"locus YDR318W, strain mcm21, active compounds read low",0.962
same,normalized growth,"locus YDR334W, strain swr1, active compounds read low",0.879 (active)
same,normalized growth,"locus YDR335W, strain msn5, active compounds read low",0.975
same,normalized growth,"locus YDR388W, active compounds read low",0.99
same,normalized growth,"locus YDR392W, strain spt3, active compounds read low",0.596 (active)
same,normalized growth,"locus YDR502C, strain sam2, active compounds read low",1.01
same,normalized growth,"locus YEL003W, strain gim4, active compounds read low",0.969
same,normalized growth,"locus YEL037C, strain rad23, active compounds read low",0.973
same,normalized growth,"locus YEL061C, strain CIN8 (second series), active compounds read low",0.983
same,normalized growth,"locus YEL061C, strain CIN8, active compounds read low",0.982
same,normalized growth,"locus YER015W, strain faa2, active compounds read low",0.956
same,normalized growth,"locus YER016W, strain bim1, active compounds read low",1.02
same,normalized growth,"locus YER110C, active compounds read low",0.972
same,normalized growth,"locus YER111C, strain swi4, active compounds read low",1.13 [resistant] (active)
same,normalized growth,"locus YER155C, strain BEM2 (second series), active compounds read low",0.766 (active)
same,normalized growth,"locus YER155C, strain BEM2, active compounds read low",1
same,normalized growth,"locus YER167W, strain BCK2, active compounds read low",0.984
same,normalized growth,"locus YFR010W, strain ubp6, active compounds read low",0.907
same,normalized growth,"locus YGL078C, strain dbp3, active compounds read low",1.04
same,normalized growth,"locus YGL086W, strain mad1, active compounds read low",1.02
same,normalized growth,"locus YGL167C, strain pmr1, active compounds read low",0.961
same,normalized growth,"locus YGL173C, strain kem1, active compounds read low",0.938
same,normalized growth,"locus YGL227W, strain vid30, active compounds read low",1.04
same,normalized growth,"locus YGL240W, strain doc1, active compounds read low",0.817 (active)
same,normalized growth,"locus YGL248W, strain PDE1, active compounds read low",0.955
same,normalized growth,"locus YGL253W, strain hxk2, active compounds read low",0.979
same,normalized growth,"locus YGR078C, strain PAC10, active compounds read low",0.958
same,normalized growth,"locus YGR135W, strain pre9, active compounds read low",0.966
same,normalized growth,"locus YGR229C, strain SMI1, active compounds read low",0.97
same,normalized growth,"locus YGR252W, strain gcn5, active compounds read low",1.03
same,normalized growth,"locus YHR013C, strain ard1, active compounds read low",0.894
same,normalized growth,"locus YHR027C, strain rpn1, active compounds read low",0.954
same,normalized growth,"locus YHR030C, strain SLT2, active compounds read low",0.993 and 0.875
same,normalized growth,"locus YHR079C, strain IRE1 (second series), active compounds read low",0.997
same,normalized growth,"locus YHR079C, strain IRE1, active compounds read low",0.972
same,normalized growth,"locus YHR094C, strain hxt1, active compounds read low",1
same,normalized growth,"locus YHR129C, strain ARP1, active compounds read low",0.991
same,normalized growth,"locus YHR142W, strain chs7, active compounds read low",0.992
same,normalized growth,"locus YHR200W, strain rpn10, active compounds read low",0.963
same,normalized growth,"locus YIL066C, strain RNR3, active compounds read low",0.965
same,normalized growth,"locus YIL073C, strain SPO22, active compounds read low",0.933
same,normalized growth,"locus YIL125W, strain kgd1, active compounds read low",0.997
same,normalized growth,"locus YIR030C, strain dcg1, active compounds read low",1
same,normalized growth,"locus YJL092W, strain hpr5, active compounds read low",0.987
same,normalized growth,"locus YJL095W, strain BCK1 (second series), active compounds read low",0.946
same,normalized growth,"locus YJL095W, strain BCK1, active compounds read low",0.903 and 0.941
same,normalized growth,"locus YJL115W, strain asf1, active compounds read low",0.969
same,normalized growth,"locus YJL129C, strain trk1, active compounds read low",1.02
same,normalized growth,"locus YJL134W, strain LCB3, active compounds read low",0.984
same,normalized growth,"locus YJL154C, strain vps35, active compounds read low",0.974
same,normalized growth,"locus YJL164C, strain tpk1, active compounds read low",0.953
same,normalized growth,"locus YJL166W, strain qcr8, active compounds read low",0.935
same,normalized growth,"locus YJL168C, strain set2, active compounds read low",0.988
same,normalized growth,"locus YJL187C, strain SWE1 (second series), active compounds read low",0.964
same,normalized growth,"locus YJL187C, strain SWE1, active compounds read low",0.987
